Hit rate of the full screen: of about 170,000 compounds, about 900 (0.53%) were called active.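 How the source made its calls: active means relative growth at most 50% at the other temperature and 20+ points below 30 °C, or under 10% at both; inactive means the rest, inconclusive results apart.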 This excerpt belongs to a sample that is enriched for actives.
Assay: S. aureus growth inhibition at 42 and 30 °C, primary screen, LtaS inhibitor project, RN4220, two temperatures (AID 720641)
Conditions: OD600, 20 h, 42 °C, stronger effect = lower value

| Compound | relative growth | relative growth (measured here: growth at 30 °C) [%] |
| --- | --- | --- |
| CC(C)(C)C(=O)OCC(=O)Nc1ccccc1 | 124% (inactive) | 92.1 |
| COC(=O)c1ccccc1NC(=O)CSc1ccccn1 | 93.1% (inactive) | 93.2 |
| O=C(OCCN1CCCCC1)c1cccc(COc2ccc3ccccc3c2)c1 | 102% (inactive) | 83 |
| Cc1oc2c(c1C(=O)NC(C)c1ccccc1)C(=O)c1ccccc1C2=O (stereo not given) | 9.3% (active) | 14 |
| CCn1nc(-c2cccs2)cc1C(=O)N(C)C | 105% (inactive) | 86.8 |
| CCc1nnc(NC(=O)C2CCCN2S(=O)(=O)c2ccccc2)s1 (stereo not given) | 119% (inactive) | 89.3 |
| CC(C)Oc1ccc(NC(=O)c2cc3ccccc3o2)cc1 | 87.3% (inactive) | 89.7 |
| CCNS(=O)(=O)c1ccc(NC(=O)Nc2cccc(C(F)(F)F)c2)cc1 | 98.8% (inactive) | 83.1 |
| CSc1nsc(SCC(=O)N2CCCC2)n1 | 93.6% (inactive) | 82.6 |
| CCC(C)NC(=O)Cn1nc(-c2ccccc2)c2cc(Cl)ccc21 (stereo not given) | 105% (inactive) | 86.8 |
| COCC(C)NC(=O)Nc1c[nH]c2ccccc12 (stereo not given) | 78.5% (inactive) | 50.9 |
| c1snnc1C12CC3CC(CC(C3)C1)C2 | 103% (inactive) | 109 |
| CC1CCCCN1S(=O)(=O)c1ccc(F)c(C(=O)Nc2ccccc2C(F)(F)F)c1 (stereo not given) | 98.5% (inactive) | 90 |
| Cc1ccccc1-c1nc(CS(=O)(=O)CC(=O)NC(C)c2ccccc2)c(C)o1 (stereo not given) | 101% (inactive) | 105 |
| O=C(Nc1ccncc1)c1cccc(COc2ccc3ccccc3c2)c1 | 1.11% (active) | 2.67 |
| COC(=O)c1scc2c(N3CCCCC3)cc(C(F)(F)F)nc12 | 90.2% (inactive) | 95.5 |
| CC1CCN(C(=O)COc2ccc(-c3nn(C)c(=O)c4ccccc34)cc2)CC1 | 86.8% (inactive) | 89.7 |
| Cc1cc(C)c(NC(=O)CSC2=NN3CCCC(=O)N=C3S2)c(C)c1 | 95% (inactive) | 89 |
| CCOC(=O)CCSc1ccccn1 | 0.28% (active) | -0.27 |
| O=C(Sc1cccs1)c1csc(C2COc3ccccc3O2)n1 (stereo not given) | 0.36% (active) | -0.46 |
| N#CCSc1ccccc1NC(=O)CN1CCc2sccc2C1c1cccs1 (stereo not given) | 94.4% (inactive) | 87 |
| O=C(/C=C/c1ccccc1)OCC(=O)N1CCc2ccccc21 | 134% (inactive) | 88.3 |

| Compound | relative growth | relative growth (measured here: growth at 30 °C) [%] |
| --- | --- | --- |
| O=S(=O)(NC1CCCC1)c1ccc(S(=O)(=O)N2CCN(c3ncccn3)CC2)cc1 | 100% (inactive) | 79.4 |
| c1ccc2cc3cnccc3cc2c1 | 3.61% (active) | 2.36 |
| Cc1c(C(=O)NC2CCCC2)oc2ccc(S(=O)(=O)N(C)C3CCCCC3)cc12 | 142% (inactive) | 89.2 |
| Cc1ccc(NC(=O)CC2SC(=Nc3ccc(S(N)(=O)=O)cc3)NC2=O)cc1 (stereo not given) | 100% (inactive) | 94.2 |
| N#C/C(=C\c1ccc(-c2ccc(S(=O)(=O)N3CCOCC3)cc2)o1)S(=O)(=O)c1ccc(Br)cc1 | 87.4% (inactive) | 90.9 |
| c1ccc2c(c1)CC(Nc1ccc3cn[nH]c3c1)C2 | 1.74% (active) | 1.83 |
| CC1CCCCN1C(=O)c1ccc(Br)cc1 (stereo not given) | 99.9% (inactive) | 91.1 |
| COc1cc(NC(=O)c2cc3ccc4cccnc4c3[nH]2)cc(OC)c1OC | 90.5% (inactive) | 89.8 |
| CC(=O)Oc1cccc2c1C(=O)C=CC2=O | 2.55% (active) | 1.59 |
| COC(=O)C(N)c1ccccc1 (stereo not given) | 68.2% (inactive) | 90.3 |
| CCC(CC)C(=O)N(c1ccc(OC)cc1OC)C1C=CS(=O)(=O)C1 (stereo not given) | 99.8% (inactive) | 90.8 |
| CCSc1ncc(Cl)c(C(=O)Nc2cc(C)ccc2C)n1 | 108% (inactive) | 85.1 |
| COc1ccc(C2=NC(C)(C)N(CC(=O)Nc3ccccc3)C2=O)cc1 | 115% (inactive) | 93.8 |
| CSc1ccc(Cl)c(C(=O)OCC(=O)N2CCC(C)CC2)c1 | 102% (inactive) | 82 |
| CC(=O)N1CC(C(=O)Nc2cccc(-c3nnc4n3CCCCC4)c2)Oc2ccccc21 (stereo not given) | 78.4% (inactive) | 92.9 |
| O=S(=O)(Nc1ccc2cn[nH]c2c1)c1ccccc1 | 105% (inactive) | 98.5 |
| CCOC(=O)c1oc2nc(-c3ccccc3)cc(-c3ccco3)c2c1N | 97.1% (inactive) | 91.1 |
| Oc1c(Cl)cc(Cl)cc1C1Nc2cc(C(F)(F)F)ccc2-n2cccc21 (stereo not given) | 5.2% (active) | 6.75 |
| Cc1cc(C)cc(NS(=O)(=O)c2ccc3c(c2)CC(=O)N3)c1 | 96.8% (inactive) | 77 |
| COc1ccc(-c2nn(C)c3sc(C(=O)NCCN4CCN(c5ccccc5F)CC4)cc23)cc1OC | 82.7% (inactive) | 76.9 |
| CC(NC(=O)Nc1ccccc1)c1ccccc1 (stereo not given) | 76.7% (inactive) | 91.3 |
| COc1ccc(F)cc1C(O)CSCc1ccccc1 (stereo not given) | 124% (inactive) | 84.8 |

| Compound | relative growth | relative growth (measured here: growth at 30 °C) [%] |
| --- | --- | --- |
| COc1cccc(OCCCN2CCNCC2)c1 | 107% (inactive) | 91 |
| C=CCn1c(C)nnc1SCCN1C(=O)c2ccccc2S1(=O)=O | 91.3% (inactive) | 93.1 |
| CN1CCN(c2nc(C34CC5CC(CC(C5)C3)C4)cs2)CC1 | -0.89% (active) | -0.63 |
| Cc1ccc(-c2cc(C(=O)Oc3ccccc3Cl)no2)cc1C | 0.23% (active) | -0.03 |
| O=C(Nc1cccc(-c2nc3ccccc3o2)c1)c1cccc(OCc2ccccc2)c1 | 124% (inactive) | 93.3 |
| O=C(O)C1CCC(CNS(=O)(=O)c2ccc(Br)cc2)CC1 (stereo not given) | 108% (inactive) | 96.5 |
| CCOC(=O)Nc1nc2c(ccc3ccccc32)s1 | 92.4% (inactive) | 91.2 |
| CCN1CCN(C(=O)N[C@@H](C(=O)N[C@@H]2C(=O)N3C(C(=O)O)=C(CSc4nnnn4C)CS[C@H]23)c2ccc(O)cc2)C(=O)C1=O | -0.62% (active) | -0.46 |
| CC(=O)Nc1nc(C)c(Cc2ccccc2)c(=O)[nH]1 | 106% (inactive) | 86.1 |
| COc1cc(C2C(C(=O)Nc3ccccn3)=C(C)NC3=C2C(=O)CCC3)cc(OC)c1OC (stereo not given) | 98.5% (inactive) | 93.4 |
| CN1CCC(N(C)C(=O)Nc2c[nH]c3ccccc23)CC1 | 3.18% (active) | 6.3 |
| O=S(=O)(NCCC12CC3CC(CC(C3)C1)C2)c1cc(Cl)ccc1Cl | 80.5% (inactive) | 66.9 |
| CC(C)(C)C(=O)CN1C(=O)c2ccccc2C1=O | 129% (inactive) | 89.2 |
| Cc1ccc(Nc2nc3ccccc3nc2-n2nc(C)cc2C)c(Cl)c1 | 102% (inactive) | 86.6 |
| CSc1nc(C)cc(=O)[nH]1 | 139% (inactive) | 90.7 |
| Oc1ccc(-n2cccc2)cc1 | 84.2% (inactive) | 92.9 |
| CC1=NN(c2ccccc2)C(=O)C1C=C1C(=O)N(C)C(=S)N(C)C1=O (stereo not given) | 109% (inactive) | 103 |
| O=C(COc1ccccc1)NC(C(=O)O)C12CC3CC(CC(C3)C1)C2 (stereo not given) | 112% (inactive) | 83.1 |
| CC1CCCCN1S(=O)(=O)CCNC(=O)c1ccccc1 (stereo not given) | 85.7% (inactive) | 88.4 |
| CCOC(=O)OC(C)OC(=O)C1N2C(=O)C(NC(=O)[C@H](N)c3ccccc3)C2SC1(C)C (stereo not given in full) | -1.14% (active) | -0.8 |
| CCOC(=O)N1CCC(N(CCOC)C(=S)Nc2ccccc2F)CC1 | 83.6% (inactive) | 74.7 |
| CC(C)NC(=O)CSc1ccccc1C(=O)Nc1ccc(-n2cnnn2)cc1 | 102% (inactive) | 89.2 |

| Compound | relative growth | relative growth (measured here: growth at 30 °C) [%] |
| --- | --- | --- |
| FC(F)(F)C1CCCN(c2nsc3ccccc23)C1 (stereo not given) | -0.41% (active) | -0.5 |
| CC(NC(=O)CN1CCc2sccc2C1c1cccs1)c1ccc2c(c1)OCCO2 (stereo not given) | 116% (inactive) | 98.8 |
| CC1CCCCN1S(=O)(=O)c1ccc(C(=O)Nc2nnc(-c3cccs3)o2)cc1 (stereo not given) | 2.04% (active) | 1.82 |
| CN(C(=O)c1cccnc1Cl)C1CCS(=O)(=O)C1 (stereo not given) | 115% (inactive) | 88.3 |
| O=C1COc2ccc(C3=Nn4c(nnc4-c4ccncc4)SC3)cc2N1 | 97.9% (inactive) | 85.9 |
| Cc1c(/C=C/C(=O)Oc2ccc(C#N)cc2)sc2ccccc12 | 110% (inactive) | 87.3 |
| CCOC(=O)CN1C(=O)S/C(=C\c2ccc(-c3ccc(Cl)cc3Cl)o2)C1=O | 89.9% (inactive) | 87 |
| Cn1c(NC(=O)c2ccccc2)nc2ccccc21 | 9.06% (active) | 0.29 |
| CCN1CCCC1CNC(=O)c1nnc(Cc2ccccc2OC)o1 (stereo not given) | 79.5% (inactive) | 88.3 |
| C1=CCC(/C=N/Nc2nc3ccccc3o2)CC1 (stereo not given) | 82% (inactive) | 84.9 |
| O=S(=O)(Cc1ccccc1)CC(O)COc1ccc(OC(F)(F)F)cc1 (stereo not given) | 102% (inactive) | 85 |
| COC(=O)/C(C#N)=C(\NCc1ccc(Cl)cc1Cl)SC | 99.2% (inactive) | 99.3 |
| Cc1nc(/N=C(/N)NC(=O)Cc2ccccc2)nc2ccccc12 | 93.2% (inactive) | 87.1 |
| Cn1c(-c2ccc(C(=O)c3ccccc3)s2)nc2ccccc21 | 101% (inactive) | 95.7 |
| COc1ccc(OCCn2c(S(=O)(=O)Cc3ccccc3)nc3ccccc32)cc1 | 132% (inactive) | 101 |
| CCOc1ccc(CNC(=O)c2ccc(CS(=O)c3ccccc3)o2)cc1 (stereo not given) | 101% (inactive) | 79.9 |
| COCCn1c(SC)nc2c(c1=O)SCC2 | 96% (inactive) | 94.8 |
| Cc1cccc(OC(=O)Nc2ccccc2)c1 | 102% (inactive) | 91.2 |
| CC1CCCCN1S(=O)(=O)c1ccc(I)cc1 (stereo not given) | 103% (inactive) | 105 |

Source: PubChem BioAssay AID720641 (ICCB-Longwood Screening Facility, Harvard Medical School, 2013)
